Source: PubChem BioAssay
ALR H2O2 inh = inhibitors of human sulfhydryl oxidase ALR | purified ALR, DTT oxidation, H2O2 HRP-luminol luminescence | P55789 | inhibition, % (concentration not given with the values) | 3.8% of 290,000 active | AID 485317;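 active means mean replicate inhibition above about 79%, with every replicate also reaching it, limit read from the data; inconclusive means only one of the two criteria met; inactive means mean below limit and not every replicate reaching it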
AHR activator = activators of human aryl hydrocarbon receptor; AID 2796; 2.5% of 320,000 active; activation, % at 5 µM; P35869; AHR-responsive luciferase reporter cells, luminescence; in the data active means activation above about 47%;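 further: 0% = vehicle wells and 100% = reference agonist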
A1 inh = inhibitors of the anti-apoptotic protein A1, read as caspase activation | MEF A1-2A-BIM cells, Caspase-Glo 3/7 luminescence, 3 h; percent of clofoctol response, vehicle zero | caspase activation, % (no concentration beside the values) | 0.066% of 330,000 active;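 active means over half of replicate activation scores above 10%, or exactly half above 10 with the replicate mean above 10; inconclusive means replicate mean below 10 yet half the replicates above 10; inactive means over half of replicates below 10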
Mot1-301 SUMO = inhibitors of SUMOylation pathway: yeast Mot1-301 growth rescue; AID 2716; S. cerevisiae Mot1-301 growth rescue, ATP luminescence, 38.5C; percent above DMSO median, 100 means doubled; growth rescue, % at 18.8 µM; 1% of 320,000 active;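 active means every valid replicate shows activation above 250% relative to neutral control wells; inactive means the rest, any valid replicate at or below 250%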;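 further: OY570 slx delta 5 strain wells were the positive control but not used for scaling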
VLA-4 inh = inhibition in a human VLA-4 binding assay; VLA-4 expressing cells, ligand binding flow cytometry; 0.2% of 330,000 active; inhibition, % (about 7 µM as worked out from the volumes in the protocol); P13612; in the data active means inhibition above about 50%
Target sequence (P13612 whole entry, looked up): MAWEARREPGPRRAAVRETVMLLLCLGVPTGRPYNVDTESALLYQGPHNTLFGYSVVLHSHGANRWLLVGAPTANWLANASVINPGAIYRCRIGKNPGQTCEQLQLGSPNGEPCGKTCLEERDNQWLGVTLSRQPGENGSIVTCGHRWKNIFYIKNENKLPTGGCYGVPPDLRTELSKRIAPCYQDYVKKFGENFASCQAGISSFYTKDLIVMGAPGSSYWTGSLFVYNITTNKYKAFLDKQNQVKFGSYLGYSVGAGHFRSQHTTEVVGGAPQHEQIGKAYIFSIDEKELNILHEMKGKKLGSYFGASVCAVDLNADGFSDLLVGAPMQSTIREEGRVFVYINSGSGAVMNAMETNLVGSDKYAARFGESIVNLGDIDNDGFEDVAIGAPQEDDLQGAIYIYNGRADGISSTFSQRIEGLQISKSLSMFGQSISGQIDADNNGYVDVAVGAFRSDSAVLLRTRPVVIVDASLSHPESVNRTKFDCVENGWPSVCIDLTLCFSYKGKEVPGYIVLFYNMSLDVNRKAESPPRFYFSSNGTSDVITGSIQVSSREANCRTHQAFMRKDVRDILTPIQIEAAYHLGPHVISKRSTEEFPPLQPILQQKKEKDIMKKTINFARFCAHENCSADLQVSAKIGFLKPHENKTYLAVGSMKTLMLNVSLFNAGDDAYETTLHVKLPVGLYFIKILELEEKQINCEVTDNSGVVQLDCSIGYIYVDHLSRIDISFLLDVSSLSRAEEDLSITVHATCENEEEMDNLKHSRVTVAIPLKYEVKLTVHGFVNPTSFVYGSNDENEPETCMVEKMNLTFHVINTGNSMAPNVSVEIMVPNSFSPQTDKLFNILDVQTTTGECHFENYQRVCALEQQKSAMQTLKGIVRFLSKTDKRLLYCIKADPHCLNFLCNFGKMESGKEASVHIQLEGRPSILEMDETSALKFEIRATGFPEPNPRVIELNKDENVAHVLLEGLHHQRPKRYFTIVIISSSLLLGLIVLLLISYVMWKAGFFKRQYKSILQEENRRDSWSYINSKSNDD
Efflux pump inh = blocks antifungal efflux pumps in multiplex yeast assay | S. cerevisiae Candida pump triplex, Nile Red efflux | inhibition, % at 10 µM | 0.44% of 330,000 active;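 active means plate passing quality check with inhibition over a set limit, or well fluorescence over plate mean plus 4 SD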;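 further: Nile Red retained in pooled yeast measured as flow cytometry median fluorescence; 0% = buffer negative control and 100% = Enniatin B positive control; higher means more Nile Red kept so more efflux inhibition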
An asterisk follows results filed as active; ? = inconclusive; . = no result shown. A selection: hits, their analogues and other compounds. The true share with any hit is near 7.2%.

SMILES	ALR H2O2 inh	AHR activator	A1 inh	Mot1-301 SUMO	VLA-4 inh	Efflux pump inh
O=c1oc2ccccc2cc1-c1nc2c(s1)CCCC2	4	95*	-6	1	-8	0
O=C1c2ccc(-c3ccc(F)cc3OCc3ccccc3)cc2S(=O)(=O)c2cccc(C(=O)N3CCN(c4ncc(Br)cn4)CC3)c21	0	-2	-1	-12	12	0
CCOC(=O)Cc1csc(NC(=O)CSc2nccn2C)n1	99*	2	1	309	13	0
COc1ccccc1C(=O)N/C(=C/c1ccc(Br)cc1)C(=O)NCC(=O)O	2	3	0	0	-5	0
Cc1ccc(C(=O)OC/C(O)=C(\C#N)c2nc3ccccc3[nH]2)cc1S(=O)(=O)N1CCOCC1	.	18	0	.	-1	2
Cn1ccnc1SCC(=O)Nc1ccc(Oc2ccccc2)cc1	99*	0	-1	.	16	0
Cc1cc(C)n(CC(=O)N2CCCC(C(=O)c3cccc(OC(C)C)c3)C2)n1 (stereo not given)	-8	-1	0	-1	-13	0
N#Cc1cc2c(nc1SCc1nc3ccccc3[nH]1)CCC2	12	26	-8	-23	9	0
O=C(Nc1nccs1)c1nc(-c2ccccc2)n(-c2ccccc2)n1	.	38	0	314*	16	0
O=C(CC1N=C2c3ccccc3N=C(SCc3ccc(F)cc3)N2C1=O)NCc1ccco1 (stereo not given)	1	1	0	5	2	0
CCn1c(SCC(=O)NNC(=S)Nc2ccc(C)cc2)nnc1-c1ccc(Cl)cc1	97*	-4	0	9	-2	0
Brc1c(CSc2nc3ccccc3o2)nc2ncccn12	100*	16	0	.	0	0
O=S(=O)(N/N=C1\CC(c2ccccc2)Oc2ccccc21)c1ccccc1 (stereo not given)	96*	5	1	-1	-6	0
COc1ccc(C2NC(=O)CCC2[N+](=O)[O-])c(OC)c1OC (stereo not given)	-14	0	1	-1	9	0
Cc1cc(C)cc(-n2ncc3c2CCCC3NC(=O)c2cc(C)n(C)n2)c1 (stereo not given)	84*	4	0	12	-131	0
COc1ccc(C(C)(C)C)cc1NC(=O)Nc1ccc2c(c1)OCO2	6	79*	0	-4	18	0
CC(=O)c1c(C)[nH]c(C(=O)Nc2cccnc2)c1C	-5	57*	-1	15	21	0
CCc1nnc(NC(=O)CSc2nc3c(cc2C#N)CCC3)s1	-25	-5	0	9	0	0
CC1(c2ccccc2)NC(=O)N(CC(=O)Nc2ccc(S(=O)(=O)Nc3ncccn3)cc2)C1=O (stereo not given)	98*	1	0	9	4	0
COc1ccc(-c2nnsc2N2C(=O)c3ccccc3C2=O)cc1	-3	1	0	-13	8	0
COc1ccc(-c2cc3ccccc3oc2=O)cc1NC(=S)NC(=O)c1ccc2c(c1)OCCO2	-3	4	26*	-5	-172	0
CC(C)c1ccc(C2C3=C(COC3=O)Nc3cc4c(cc32)OCO4)cc1 (stereo not given)	.	3	1	-13	22	0
CCOc1ccc2[nH]cc(C(=O)N3CCN(CC)CC3)c(=O)c2c1	3	10	1	12	10	0
Nc1cccc(C(=O)Nc2ccc(N)cc2Cl)c1	99*	0	0	-12	-3	0
CN1C(=O)CC(N2CCN(C(c3ccccc3)c3ccccc3)CC2)C1=O (stereo not given)	-3	0	1	-21	11	0
SMILES	ALR H2O2 inh	AHR activator	A1 inh	Mot1-301 SUMO	VLA-4 inh	Efflux pump inh
N#Cc1cc(C#N)c(N2CCN(c3ccccn3)CC2)nc1N	8	6	1	-16	-13	-6
O=C(NNC1=C(C(=O)C(F)(F)F)CCC1)c1ccccc1Cl	.	3	0	-12	-5	0
CN1C(=O)C(C)(C)c2cc(S(=O)(=O)N3CCCC3C(=O)NCc3ccccc3Cl)ccc21 (stereo not given)	-2	1	-1	-8	2	0
O=c1c2ccccc2nc(COc2ccccc2)n1/N=C/c1ccc(O)c(O)c1	98*	8	0	-14	-10	0
O=C(N/N=C/c1cc2c(cc1Br)OCO2)c1c[nH]c2ccccc12	0	14	0	83	50*	0
O=C(COC(=O)CCCC1=NS(=O)(=O)c2ccccc2N1)Nc1ccccc1	-2	1	1	272	-2	0
O=C(NCC1CCCO1)c1nc(Cn2ccc([N+](=O)[O-])n2)no1 (stereo not given)	-3	1	0	-10	-6	1
